PLAP act: activators of human placental alkaline phosphatase; P05187; purified PLAP enzyme, luminescent substrate read-out; stronger effect = higher value; activation fold at 20 µM; hit rate 1.2% among 96,000; AID 696; in the data active = activation fold above about 2
M1 antag: M1 muscarinic receptor (rat) antagonism | P08482 | CHO-M1 cells, Fluo-4 calcium, ACh EC80 antagonist mode; stronger effect = lower value | B-score at 10 µM | hit rate 3.4% among 64,000 | AID 628;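 active = calcium fluorescence response, raw or row-and-column corrected B-score, differing from the plate sample mean either way at a set confidence level, mostly lower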
M1 agonist: agonists of M1 muscarinic receptor | CHO-M1 cells, Fluo-4 calcium fluorescence, agonist mode; stronger effect = higher value | B-score at 10 µM | hit rate 3% among 64,000;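 active = fluorescence rise, raw or as B-score row- and column-corrected plate score, outside the 99.7% band of its plate's samples, either direction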
Cav3 T inh: inhibitors of human Cav3.2 T-type calcium channel | O95180 | Cav3.2-expressing cells, Fluo-4 calcium fluorescence FDSS; stronger effect = lower value | B-score at 10 µM | hit rate 4% among 100,000;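 active = single-dose well whose peak fluorescence ratio is a statistical outlier from its plate by either plate-standardised score or position-corrected B-score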
Target sequence (O95180 whole entry, looked up): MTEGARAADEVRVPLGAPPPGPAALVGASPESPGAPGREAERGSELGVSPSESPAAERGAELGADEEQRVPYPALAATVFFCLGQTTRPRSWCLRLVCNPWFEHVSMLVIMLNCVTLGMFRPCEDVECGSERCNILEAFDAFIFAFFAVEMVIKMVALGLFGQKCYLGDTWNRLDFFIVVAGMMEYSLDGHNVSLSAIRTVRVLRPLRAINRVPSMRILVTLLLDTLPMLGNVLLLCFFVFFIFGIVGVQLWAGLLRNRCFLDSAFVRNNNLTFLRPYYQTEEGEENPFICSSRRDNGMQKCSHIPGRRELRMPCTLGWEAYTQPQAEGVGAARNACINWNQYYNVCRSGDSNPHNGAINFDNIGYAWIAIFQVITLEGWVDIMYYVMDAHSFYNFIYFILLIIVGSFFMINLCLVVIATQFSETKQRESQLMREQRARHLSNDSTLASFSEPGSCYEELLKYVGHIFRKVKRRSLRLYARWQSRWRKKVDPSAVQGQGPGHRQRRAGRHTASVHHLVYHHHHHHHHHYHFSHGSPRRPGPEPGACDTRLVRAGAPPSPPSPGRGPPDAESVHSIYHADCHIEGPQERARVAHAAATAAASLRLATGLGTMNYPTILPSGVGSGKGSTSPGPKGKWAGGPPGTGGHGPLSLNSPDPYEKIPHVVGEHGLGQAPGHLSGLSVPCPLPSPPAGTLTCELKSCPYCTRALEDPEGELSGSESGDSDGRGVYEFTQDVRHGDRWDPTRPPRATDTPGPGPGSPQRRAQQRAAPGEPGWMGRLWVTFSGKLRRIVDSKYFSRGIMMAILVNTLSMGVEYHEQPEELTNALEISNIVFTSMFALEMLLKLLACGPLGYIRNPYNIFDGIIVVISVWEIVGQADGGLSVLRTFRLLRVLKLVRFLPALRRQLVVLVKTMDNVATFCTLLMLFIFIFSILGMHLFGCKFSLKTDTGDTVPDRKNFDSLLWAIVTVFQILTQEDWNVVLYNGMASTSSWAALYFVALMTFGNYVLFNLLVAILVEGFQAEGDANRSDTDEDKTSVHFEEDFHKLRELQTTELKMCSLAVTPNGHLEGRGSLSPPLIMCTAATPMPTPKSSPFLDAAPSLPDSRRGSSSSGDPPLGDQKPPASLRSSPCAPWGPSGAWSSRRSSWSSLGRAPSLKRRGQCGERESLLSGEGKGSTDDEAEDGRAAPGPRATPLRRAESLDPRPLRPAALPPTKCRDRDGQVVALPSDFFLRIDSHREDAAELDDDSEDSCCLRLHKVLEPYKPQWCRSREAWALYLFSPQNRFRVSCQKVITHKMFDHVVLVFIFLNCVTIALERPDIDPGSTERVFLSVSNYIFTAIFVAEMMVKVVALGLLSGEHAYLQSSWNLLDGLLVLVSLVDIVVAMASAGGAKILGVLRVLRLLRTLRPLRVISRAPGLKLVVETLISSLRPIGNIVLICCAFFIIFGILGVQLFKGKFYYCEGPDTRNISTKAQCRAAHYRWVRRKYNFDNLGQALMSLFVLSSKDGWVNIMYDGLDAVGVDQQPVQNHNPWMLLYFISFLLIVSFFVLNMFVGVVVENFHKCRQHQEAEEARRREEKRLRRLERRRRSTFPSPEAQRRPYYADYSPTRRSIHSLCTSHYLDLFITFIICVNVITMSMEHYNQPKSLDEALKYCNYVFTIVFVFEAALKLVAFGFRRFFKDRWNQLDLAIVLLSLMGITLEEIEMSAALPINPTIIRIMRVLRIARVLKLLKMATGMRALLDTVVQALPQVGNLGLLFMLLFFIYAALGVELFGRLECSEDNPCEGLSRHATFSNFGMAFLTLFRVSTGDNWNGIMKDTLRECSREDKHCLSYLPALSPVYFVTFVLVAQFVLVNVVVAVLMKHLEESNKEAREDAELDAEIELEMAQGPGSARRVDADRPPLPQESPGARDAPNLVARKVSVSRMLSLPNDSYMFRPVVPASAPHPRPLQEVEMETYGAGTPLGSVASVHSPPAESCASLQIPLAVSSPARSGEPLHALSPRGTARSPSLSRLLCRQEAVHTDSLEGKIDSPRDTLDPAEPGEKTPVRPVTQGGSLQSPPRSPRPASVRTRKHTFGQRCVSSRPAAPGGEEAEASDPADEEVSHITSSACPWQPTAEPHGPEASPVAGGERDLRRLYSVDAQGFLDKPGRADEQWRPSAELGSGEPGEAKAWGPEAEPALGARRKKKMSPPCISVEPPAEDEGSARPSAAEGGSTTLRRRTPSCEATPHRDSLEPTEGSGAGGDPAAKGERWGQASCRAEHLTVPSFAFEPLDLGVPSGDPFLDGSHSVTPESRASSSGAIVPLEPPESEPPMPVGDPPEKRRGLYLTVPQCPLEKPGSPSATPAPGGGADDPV
M1 agonist conf: rat M1 muscarinic agonism, confirmation; CHO-M1 cells, Fluo-4 calcium fluorescence, agonist mode; actives lie on both sides; fluorescence change (max-min) at 10 µM; hit rate 19% among 1,700; shares compounds with M1 agonist; AID 1488;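 active = fluorescence change differs from the solvent-only DMSO control mean at a set confidence level in both duplicate runs; inconclusive = differs from solvent-only control mean in just one of two runs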;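 note: an EC20 dose of acetylcholine follows compound addition during the same imaging run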
M4 agonist ctr: rat M4 muscarinic agonism, M1 counter-screen. shares compounds with M1 agonist. CHO M4/Gqi5 cells, Fluo-4 calcium fluorescence, agonist mode; actives lie on both sides. fluorescence change (max-min) at 10 µM. hit rate 9% among 1,700;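 active = fluorescence change differing from the plate's solvent-only control wells at 99.7% confidence in both duplicates, whether higher or lower; inconclusive = differs from solvent controls in only one of two duplicates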
Each line names hits and unclear results; the compound was inactive in the other large screens (follow-up assays come after a bar, where shown). In the library only some 7.6% were active in any assay of this set; here they are far more common.

CCn1c(SCC(=O)c2cc(C)n(CC3CCCO3)c2C)nc2ccccc21 (stereo not drawn)	M1 agonist 5.35 | M1 agonist conf inconclusive | M4 agonist ctr inactive
CCOC(=O)Cc1csc(NC(=O)COc2ccccc2OCC)n1	none (no result: M1 antag, M1 agonist)
COc1ccc(C2/C(=C(\O)c3cccc(OC)c3)C(=O)C(=O)N2c2ccccn2)cc1 (stereo not drawn)	none (no result: M1 antag, M1 agonist)
O=C(COc1ccccc1)Nc1cccc(-c2nc3cc4ccccc4cc3[nH]2)c1	none (no result: M1 antag, M1 agonist)
Cn1c(=O)n(C)c2cc(NS(=O)(=O)c3ccc4c(c3)CCCC4)ccc21	none
COCCOC(=O)C1=C(C)NC(=O)NC1c1ccc(OC(=O)c2ccco2)c(OC)c1 (stereo not drawn)	M1 agonist 6.75 | M1 agonist conf inactive | M4 agonist ctr inactive
CCO/C(C)=N/n1c2nc3ccccc3nc2c2c(=O)n(C3CCCC3)c(C)nc21	M1 agonist 9.43 | M1 agonist conf inconclusive | M4 agonist ctr inactive
COc1ccc(CCn2c(-c3ccco3)nc3ccccc3c2=O)cc1OC	M1 antag -2.1, M1 agonist 10.7 | M1 agonist conf inconclusive | M4 agonist ctr -73.5
Cc1ccc(C)c(NC(=O)Cn2nc(-c3ccccc3)nc2-c2ccccc2)c1	none (no result: M1 antag, M1 agonist)
O=C(CS(=O)(=O)c1c[nH]c2ccccc12)NC1CCCCC1	none (no result: M1 antag, M1 agonist)
CN1CC=C2C(C#N)=C(N)C(C#N)(C#N)C(CCc3ccccc3)C2C1 (stereo not drawn)	M1 agonist 18.3 | M1 agonist conf 90.7 | M4 agonist ctr inactive
N#Cc1cccc(NC(=O)Nc2cccs2)c1	M1 agonist 11.2 | M1 agonist conf inactive | M4 agonist ctr inactive
O=C(CSc1nnnn1-c1ccccc1)CSc1nnnn1-c1ccccc1	none
CCCCNC(=O)c1ccc2nc(-c3ccco3)c(-c3ccco3)nc2c1	M1 agonist 10.4 (no result: Cav3 T inh) | M1 agonist conf inactive | M4 agonist ctr inconclusive
COC(=O)[C@H](C)NC(=O)Nc1ccc(Oc2ccccc2)cc1	none
CCCc1[nH]nc2c1C(CCc1ccccc1)C(C#N)=C(N)O2 (stereo not drawn)	M1 agonist 2.69 | M1 agonist conf inconclusive | M4 agonist ctr inactive
O=c1c2ccccc2c(-c2ccccc2)nn1-c1ccc(Cl)c(Cl)c1	none (no result: M1 antag, M1 agonist)
Cc1ccc(C(c2sc3nc(C)nn3c2O)N2CCN(CCO)CC2)cc1 (stereo not drawn)	none (no result: PLAP act)
Cn1nc(-c2ccc(OCC(=O)Nc3cccnc3)cc2)c2ccccc2c1=O	M1 agonist 6.19 | M1 agonist conf inconclusive | M4 agonist ctr inactive
COC(=O)c1cc(NC2c3ccccc3C(=O)N2c2cccnc2)cc(C(=O)OC)c1 (stereo not drawn)	none (no result: PLAP act)
O=C(c1cccc(C(=O)N2CCN(c3ncccn3)CC2)c1)N1CCN(c2ncccn2)CC1	none (no result: Cav3 T inh)
CCOC(=O)C1CCCN(C(=O)c2cc(Cl)ccc2Cl)C1 (stereo not drawn)	M1 agonist 5.49 | M1 agonist conf inactive | M4 agonist ctr -75.7
COC(=O)COc1cc(C)cc2oc(=O)c(CC(=O)OC)c(C)c12	M1 agonist 3.11 | M1 agonist conf inconclusive | M4 agonist ctr inactive
CCCCOC(=O)CCn1[nH]c(=O)c2ccccc2c1=O	none
N#CC1=C(N)N(c2ccccc2)C(c2ccccc2)C1(C#N)C#N (stereo not drawn)	none
c1ccc(-n2nnnc2SCCCSc2nc3ccccc3s2)cc1	M1 agonist 26.8 | M1 agonist conf inactive | M4 agonist ctr inconclusive
Cc1ccc(CN2C(=O)CCC2C(=O)NCCN(CC(C)C)CC(C)C)cc1 (stereo not drawn)	none
COc1ccc(CN2C(=O)c3cccnc3C2Nc2cc(Cl)ccc2OC)cc1 (stereo not drawn)	M1 agonist 4.84 | M1 agonist conf inactive | M4 agonist ctr inactive
COC(=O)c1cccc(S(=O)(=O)N2CCC(C)CC2)c1	none
CCc1nc(C)cn1S(=O)(=O)c1cc(C)c(OC)cc1C	M1 agonist -3.74, Cav3 T inh -3.84 | M1 agonist conf inconclusive | M4 agonist ctr inconclusive
Cn1c(C(=O)N2CCCCCC2)cc2c(=O)n(C)c3ccccc3c21	none
CN1C(=O)CC(N2CCN(c3ccc(Cl)c(Cl)c3)CC2)C1=O (stereo not drawn)	none
COc1ccc(-c2cn3cc(C)ccc3n2)cc1OC	M1 agonist 2.24 | M1 agonist conf inconclusive | M4 agonist ctr inconclusive
C=CCN(CC=C)S(=O)(=O)c1ccc2nc(NC(=O)C(C)C)sc2c1	M1 antag -2.39, M1 agonist 8.54 | M1 agonist conf inconclusive | M4 agonist ctr inactive
O=c1c(O)c(-c2ccc(O)cc2O)oc2cc(O)cc(O)c12	M1 agonist 26.9 (no result: PLAP act, Cav3 T inh) | M1 agonist conf 73.5 | M4 agonist ctr inactive
CN(Cc1cccs1)c1ncnc2sccc12	M1 agonist 2.63 | M1 agonist conf inactive | M4 agonist ctr -87
CCC1CCCCN1Cc1nc2c(c(=O)n(C)c(=O)n2C)n1Cc1cccc2ccccc12 (stereo not drawn)	none
Nc1c(C(=O)NCc2ccc3c(c2)OCO3)c2nc3ccccc3nc2n1CCCN1CCOCC1	M1 agonist -2.57 | M1 agonist conf inactive | M4 agonist ctr inactive
CCOC(=O)c1cc2c(=O)n3cccc(C)c3nc2n(Cc2ccco2)c1=NC(=O)c1cccnc1	M1 agonist 39.9 | M1 agonist conf 180 | M4 agonist ctr inactive
CCc1nnc(N2CCN(c3ncnc4c3oc3ccccc34)CC2)s1	M1 antag -4.03, M1 agonist 9.95 | M1 agonist conf inactive | M4 agonist ctr inactive
CCOc1cc(S(=O)(=O)NC2CCCC2)ccc1Cl	M1 agonist 8.92 | M1 agonist conf inactive | M4 agonist ctr inactive
C=CCN(CC=C)c1nc2ccccc2nc1C(C#N)C(=O)OC(C)C (stereo not drawn)	none (no result: PLAP act)
CC(C)CCNC(=O)CN(Cc1cccs1)C(=O)CCC(=O)Nc1nccs1	none (no result: M1 antag, M1 agonist)
COCCCNC(=O)CCCn1c(=O)[nH]c2ccccc2c1=O	M1 agonist 1.96 | M1 agonist conf inactive | M4 agonist ctr inactive
CCN(CC)S(=O)(=O)c1ccc(C(=O)Nc2cccc(C)c2)cc1	none (no result: M1 antag, M1 agonist)
CC1SC(=NC(=O)C(C)N2C(=O)c3ccccc3C2=O)NC1=O (stereo not drawn)	none (no result: PLAP act, M1 antag, M1 agonist)
CCCCS(=O)(=O)Nc1ccc(Cc2ccncc2)cc1	M1 agonist 3.2 | M1 agonist conf inconclusive | M4 agonist ctr inactive
CCC(Sc1nc(N)cc(=O)[nH]1)C(=O)NC(C(=O)OC)c1ccccc1 (stereo not drawn)	M1 agonist 3.23 | M1 agonist conf inactive | M4 agonist ctr inactive
CCOc1ncccc1C(=O)Nc1ccc2c(C)cc(=O)oc2c1	M1 agonist 13.4 | M1 agonist conf inconclusive | M4 agonist ctr inconclusive
CC(SCC(=O)Nc1ccc(S(=O)(=O)N2CCCCC2)cc1)C(=O)O (stereo not drawn)	none
CCN1CC=C2C(C#N)=C(N)C(C#N)(C#N)[C@H](c3cccc(OC)c3OC)[C@H]2C1	M1 agonist 271 | M1 agonist conf 307 | M4 agonist ctr inconclusive
COCCCNc1c2c3c(cccc3[nH]c1=O)C(=O)c1ccccc1-2	M1 antag -13.2, M1 agonist 466, Cav3 T inh -11.6 | M1 agonist conf 3166 | M4 agonist ctr 2818
Cc1oc2nc(SCC(=O)NCCCO)nc(N)c2c1C	none (no result: M1 antag, M1 agonist)
COCCCNS(=O)(=O)c1ccc2c3c(cccc13)C(=O)S2	none (no result: PLAP act)
